This note sets out measurements from PubChem BioAssay (Tox21).

The nature of test [1]: qHTS assay to identify small molecule antagonists of the thyroid receptor (TR) signaling pathway - cell viability counter screen (AID 743064). Also: nearly all actives have a fitted effect of over 50% in size. In short, it runs like this:
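GH3.TRE-Luc rat pituitary cells carrying a TRE-luciferase reporter were treated with compound plus 1 nM T3 (final) for 23.5 h at 37 °C. Viability was then read in the same wells by CellTiter-Fluor fluorescence after a further 30 min.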

A short description of test [2]: qHTS assay to identify small molecule antagonists of the thyroid receptor (TR) signaling pathway (AID 743065). Also: series mostly up to about 70 µM; nearly all actives have a fitted effect of over 55% in size. A digest of the protocol:
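GH3.TRE-Luc rat pituitary cells carrying two TR response elements driving luciferase were plated for 4 h, given compound plus 1 nM T3 (final), and incubated 23.5 h at 37 C. ONE-Glo luminescence measured reporter inhibition; CellTiter-Fluor fluorescence tracked cytotoxicity.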

The test system of test [3] is thyroid hormone receptor (rat, GH3 cells). Nature of the test: qHTS assay to identify small molecule agonists of the thyroid receptor (TR) signaling pathway (AID 743066; calls by dose curve). A general note: In qHTS, concentration-response curves come from the screen itself.
For test [4], the target named is Estrogen receptor (Homo sapiens) (UniProt P03372). Nature of the test: qHTS assay to identify small molecule antagonists of the estrogen receptor alpha (ER-alpha) signaling pathway (AID 743069; active = well fitted curve in the direction sought with a large enough effect in the signal ratio in the repeat runs, not every such curve was filed as active; the % refers to the signal ratio). A digest of the protocol:
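Estradiol-stimulated ER-alpha-UAS-bla HEK293 cells, 18 hr compound exposure at 37C. LiveBLAzer B/G substrate, 2 hr RT, fluorescence read.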

Test [5] is described as follows: qHTS assay to identify small molecule antagonists of the estrogen receptor alpha (ER-alpha) signaling pathway - cell viability counter screen (AID 743074; calls by dose curve;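 also: HEK293 cells carrying ER-alpha-UAS-bla reporter stimulated with 17beta-estradiol; nearly all actives have a fitted effect of over 45% in size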).
For test [6], the target named is Estrogen receptor (Homo sapiens) (UniProt P03372). Nature of the test: qHTS assay to identify small molecule agonists of the estrogen receptor alpha (ER-alpha) signaling pathway (AID 743075; calls by dose curve;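 also: HEK293 GripTite cells with ER-alpha and UAS-driven beta-lactamase reporter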; also: potency is read from the fitted curve at half-maximal effect).
The target is the same in test [7]. Nature of the test: qHTS assay to identify small molecule agonists of the estrogen receptor alpha (ER-alpha) signaling pathway using the BG1 cell line (AID 743079). Also: nearly all actives have a fitted effect of over 20% in size. Also: potency is read from the fitted curve at half-maximal effect.
Test [8] in a line: qHTS assay to identify small molecule antagonists of the estrogen receptor alpha (ER-alpha) signaling pathway using the BG1 cell line (AID 743080; calls by dose curve;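 also: BG1 cells stimulated with 17beta-estradiol alongside compound; series mostly up to about 70 µM; nearly all actives have a fitted effect of over 25% in size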). In short, it runs like this:
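Readout is ONE-Glo luminescence, taken 30 min at room temperature after reagent addition, preceded by a CellTiter-Fluor viability read; BG1-Luc-4E2 cells had received compound and 17beta-estradiol for 21.5 h at 37 C.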

The nature of test [9]: qHTS assay to identify small molecule antagonists of the estrogen receptor alpha (ER-alpha) signaling pathway using the BG1 cell line - cell viability counter screen (AID 743081).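 Also: compound given together with 17beta-estradiol as the ER stimulus; series mostly up to about 70 µM; nearly all actives have a fitted effect of over 45% in size.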
Test [10] has as its target Aromatase (Homo sapiens) (UniProt P11511). In words: qHTS assay to identify aromatase inhibitors (AID 743083). Also: series mostly up to about 70 µM; nearly all actives have a fitted effect of over 55% in size.

The structures appear in SMILES notation. Results filed as inconclusive are left out. A number with no mark means an inactive call. Calls of active or inactive are those of the source. Unless noted, calls follow the shape of the dose curve; as a rule, active = well fitted curve in the direction sought with a large enough effect in the repeat runs; inconclusive = weak or mixed curves; inactive = no such curve, though single readings can be large; an effect the other way counts as inactive or inconclusive.

Sequence of Estrogen receptor (Homo sapiens) (P03372 whole entry, looked up): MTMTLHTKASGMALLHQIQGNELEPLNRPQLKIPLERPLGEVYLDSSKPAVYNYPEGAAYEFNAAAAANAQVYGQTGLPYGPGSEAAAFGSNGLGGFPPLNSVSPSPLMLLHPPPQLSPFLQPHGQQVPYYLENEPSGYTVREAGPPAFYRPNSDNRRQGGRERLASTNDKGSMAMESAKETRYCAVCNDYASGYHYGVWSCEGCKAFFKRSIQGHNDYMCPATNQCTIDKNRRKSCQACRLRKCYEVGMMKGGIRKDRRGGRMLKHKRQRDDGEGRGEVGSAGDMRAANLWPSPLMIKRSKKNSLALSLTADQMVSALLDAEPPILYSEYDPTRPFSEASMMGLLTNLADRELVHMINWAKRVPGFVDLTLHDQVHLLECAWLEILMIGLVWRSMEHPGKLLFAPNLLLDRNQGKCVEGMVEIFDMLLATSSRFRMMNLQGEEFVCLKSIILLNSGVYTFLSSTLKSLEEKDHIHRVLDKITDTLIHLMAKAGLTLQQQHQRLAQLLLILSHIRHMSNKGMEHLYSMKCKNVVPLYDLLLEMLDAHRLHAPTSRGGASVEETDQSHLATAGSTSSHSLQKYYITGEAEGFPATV
Sequence of Aromatase (Homo sapiens) (P11511 whole entry, looked up): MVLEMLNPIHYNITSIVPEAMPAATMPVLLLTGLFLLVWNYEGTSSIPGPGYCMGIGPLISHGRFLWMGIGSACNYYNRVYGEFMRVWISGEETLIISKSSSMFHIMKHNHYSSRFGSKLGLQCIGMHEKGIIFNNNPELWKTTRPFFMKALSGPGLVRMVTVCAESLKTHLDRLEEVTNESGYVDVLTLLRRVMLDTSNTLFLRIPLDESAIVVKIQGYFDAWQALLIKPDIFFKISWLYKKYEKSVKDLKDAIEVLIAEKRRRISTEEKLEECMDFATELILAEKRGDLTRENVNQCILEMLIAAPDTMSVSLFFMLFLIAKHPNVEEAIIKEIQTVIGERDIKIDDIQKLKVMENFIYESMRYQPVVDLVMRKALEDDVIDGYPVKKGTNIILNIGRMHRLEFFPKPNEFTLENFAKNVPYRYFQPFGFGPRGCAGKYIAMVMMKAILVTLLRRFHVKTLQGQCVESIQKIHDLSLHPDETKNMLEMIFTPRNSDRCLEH

Turning to `CCCOCCOCCOCCO`, the Potency result in test [1], in test [2], in test [3], in [4], in [5] and in test [6] was “inactive” each time. In addition, the Potency entry in test [7] was “inactive”. The result in [8], in test [9] and in test [10] was inactive.

With `O=C(COCCOCCOCC(=O)Nc1c(I)cc(I)c(C(=O)O)c1I)Nc1c(I)cc(I)c(C(=O)O)c1I`, the Potency entry in test [1], in test [2], in [3], in test [4], in test [5] and in [6] was “inactive” each time. The Potency result in test [7] was “inactive”. For the same molecule, the molecule was classed as inactive in [8], in test [9] and in test [10].

`CCN(CCC#N)c1ccccc1`: the Potency entry in test [1], in test [2], in test [3], in test [4], in test [5] and in [6] was “inactive” throughout. In test [7], the Potency result was “inactive”. For the same molecule, the molecule was classed as inactive in test [8], in test [9] and in test [10].

As to `CC(C)CCO`, the Potency result in test [1], in test [2], in test [3], in test [4], in test [5] and in [6] was “inactive” each time. Also, the Potency result in test [7] is “inactive”. For the same molecule, the call in [8], in [9] and in test [10] was inactive.

Consider `CC(C)COC(=O)CC(C(=O)OCC(C)C)S(=O)(=O)O` (stereo not drawn), for which the Potency entry in [1], in test [2], in test [3], in test [4], in test [5] and in test [6] was “inactive” in each case. The Potency entry in test [7] is “inactive”. Moreover, the call in test [8], in [9] and in test [10] was inactive.

Turning to `COC(OC)C(C)c1ccccc1` (stereo not drawn), the Potency entry in test [1], in test [2], in [3], in test [4], in test [5] and in [6] was “inactive” in each case. The Potency entry in test [7] was “inactive”. Moreover, the outcome in test [8], in test [9] and in [10] was inactive.

In the case of `O=C(Oc1ccccc1C(=O)O)c1ccccc1O`, the Potency entry in test [1], in test [2], in test [3], in test [4], in test [5] and in [6] was “inactive” in each case. Besides, the Potency in [7] was 26.6 µM (active). The molecule was classed as inactive in test [8], in test [9] and in [10].

`CC(C)(C)c1ccc(C=O)cc1`: the Potency result in test [1], in [2], in test [3], in [4], in test [5] and in test [6] was “inactive” in each case. In addition, the Potency result in test [7] is “inactive”. The result in [8], in test [9] and in test [10] was inactive.

`CC(C)COC(=O)/C=C/c1ccccc1`: the Potency entry in test [1], in [2], in test [3], in test [4], in test [5] and in [6] was “inactive” throughout. Moreover, the Potency entry in test [7] is “inactive”. Besides, the result in test [8] and in test [9] was inactive.

`CCCCCCCCCCCCOC(C)=O`: the Potency result in [1], in test [2], in [3], in [4], in test [5] and in test [6] was “inactive” each time. In test [7], the Potency result is “inactive”. Moreover, the result in [8], in [9] and in test [10] was inactive.

With `CNC(=O)C(c1ccccc1)c1ccccc1`, the Potency result in [1], in test [2], in [3], in test [4], in test [5] and in test [6] was “inactive” throughout. For the same molecule, the Potency result in test [7] was “inactive”. Moreover, the call in test [8], in [9] and in test [10] was inactive.

Consider `COc1ccc(NS(=O)(=O)c2ccc(N)cc2)nn1`, for which the Potency result in test [1], in test [2], in test [3], in test [4], in [5] and in test [6] was “inactive” throughout. The Potency result in [7] is “inactive”. In addition, the outcome in [8], in test [9] and in test [10] was inactive.

As to `CC(=O)N(CC(O)CO)c1c(I)c(C(=O)NCC(O)CO)c(I)c(C(=O)NCC(O)CO)c1I` (stereo not drawn), the Potency entry in test [1], in test [2], in [3], in test [4], in test [5] and in test [6] was “inactive” each time. For the same molecule, the Potency result in test [7] was “inactive”. In addition, the molecule was called inactive in [8], in test [9] and in test [10].

Take `CN[C@@H]1[C@H](O)[C@H](NC)[C@H]2O[C@@]3(O)C(=O)C[C@@H](C)O[C@H]3O[C@@H]2[C@H]1O`: the Potency entry in test [1], in test [2], in test [3], in test [4], in [5] and in test [6] was “inactive” each time. The Potency result in test [7] was “inactive”. The outcome in test [8] and in [10] was inactive.

Turning to `CCC(=O)c1ccc(O)cc1`, the Potency entry in [1], in test [2], in [3], in [4], in test [5] and in test [6] was “inactive” in each case. The Potency entry in [7] was “inactive”. The molecule was classed as inactive in [8], in test [9] and in test [10].

On to `O=C(/C=C/c1ccccc1)NCCO`, for which the Potency result in [1], in test [2], in test [3], in [4], in test [5] and in test [6] was “inactive” in each case. For the same molecule, in test [7], the Potency entry is “inactive”. Also, the result in test [8], in test [9] and in test [10] was inactive.

For the molecule `CCS(=O)(=O)CCn1c([N+](=O)[O-])cnc1C`, the Potency result in test [1], in test [2], in [3], in test [4] and in test [5] was “inactive” in each case. The Potency in [6] was 10.2 µM [activator] (active); in test [7] it was 2.27 µM (active). Besides, the call in test [8], in [9] and in test [10] was inactive.

With `CCCCC(=O)N(C)C`, the Potency result in test [1], in [2], in test [3], in test [4], in test [5] and in test [6] was “inactive” throughout. Further, in test [7], the Potency entry is “inactive”. In addition, the call in test [8], in test [9] and in test [10] was inactive.

In the case of `O=S(=O)(O)CCO`, the Potency result in [1], in [2], in test [3], in test [4], in test [5] and in test [6] was “inactive” throughout. For the same molecule, the Potency result in test [7] is “inactive”. Further, the result in [8], in test [9] and in test [10] was inactive.

As for `CCN1CN(CC)CN(CC)C1`, the Potency entry in test [1], in [2], in test [3], in [4], in test [5] and in test [6] was “inactive” throughout. In addition, the Potency result in test [7] was “inactive”. The molecule was called inactive in [8], in [9] and in test [10].

`Nc1cc(C(=O)O)ccc1Cl`: the Potency result in test [1], in test [2], in test [3], in [4], in test [5] and in [6] was “inactive” each time. In addition, the Potency entry in [7] was “inactive”. Also, the molecule was called inactive in [8], in test [9] and in test [10].

For `CN=C(NC#N)NCCSCc1csc(N=C(N)N)n1`, the Potency entry in test [1], in test [2], in test [3], in [4], in [5] and in test [6] was “inactive” each time. In addition, in [7], the Potency result was “inactive”. The outcome in test [8], in test [9] and in test [10] was inactive.

Turning to `CC(CC(=O)O)CC(C)(C)C` (stereo not drawn), the Potency result in [1], in [2], in [3], in [4], in test [5] and in test [6] was “inactive” throughout. In addition, the Potency result in test [7] is “inactive”. In addition, the result in [8], in test [9] and in [10] was inactive.

As for `COc1ccc(/C=N/NC(=O)c2ccncc2)cc1OC`, the Potency entry in test [1], in test [2], in test [3], in test [4], in test [5] and in test [6] was “inactive” throughout. Further, the Potency entry in test [7] was “inactive”. Also, the call in [8], in [9] and in [10] was inactive.

In the case of `O=CN1CCOCC1`, the Potency entry in test [1], in [2], in [3], in test [4], in test [5] and in test [6] was “inactive” in each case. Further, the Potency result in test [7] is “inactive”. Besides, the outcome in test [8], in test [9] and in test [10] was inactive.
